Sampled rows, rich in hits. Any-hit rate of the full collection: about 2.8%.
WRN inhibitor – qHTS for Inhibitors of WRN Helicase. Bifunctional 3'-5' exonuclease/ATP-dependent helicase WRN (Homo sapiens), Q14191. WRN helicase unwinding, fluorescent forked duplex, kinetic. Potency, µM (top dose mostly 114 µM), hits mostly inhibitors. actives 0.46% (n = 360,000). AID 651768, 2012; also: nearly all actives have a fitted effect of over 55% in size
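WRN at 20 nM final was preincubated with compound for 15 min at room temperature; reaction started with 100 nM forked duplex oligonucleotide carrying fluorophore and quencher plus 2 mM ATP (final). Unwinding followed kinetically by red fluorescence (ex 525/em 598 nm).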
POLK inh – qHTS for Inhibitors of Polymerase Kappa; purified Pol kappa, fluorescent DNA synthesis assay, 10 min; Potency, µM (series often up to 107 µM), actives largely listed as inhibitors; actives 0.53% (n = 400,000)
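10 nM Pol kappa preincubated 15 min at room temperature with compounds, then reaction started with substrate at 50 nM final. Fluorescence read kinetically at 0 and 10 min; buffer-only wells served as negative control.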
Pol eta inh – qHTS for Inhibitors of Polymerase Eta; DNA polymerase eta (Homo sapiens), Q9Y253; recombinant Pol eta, fluorescent DNA replication assay; Potency, µM (top dose mostly 114 µM), usual class: inhibitors; actives 1.2% (n = 390,000)
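Fluorescent replication assay: 50 nM final substrate added after a 15 min room-temperature compound preincubation with 10 nM enzyme. Signal taken at 0 min and again at 10 min.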
POLB inh – qHTS Assay for Inhibitors of DNA Polymerase Beta; Pol beta primer extension/strand displacement, fluorescence kinetic; Potency, µM (titrated, usually from 114 µM), hits mostly inhibitors; actives 1.3% (n = 340,000); AID 485314, 2010
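Human Pol beta at 10 nM; strand-displacement substrate 50 nM final. Compound exposure 15 min at room temperature before start, reaction 10 min at room temperature.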
PI5P4K alpha inh – qHTS for Inhibitors of phosphatidylinositol 5-phosphate 4-kinase (PI5P4K) | Phosphatidylinositol 5-phosphate 4-kinase type-2 alpha (Homo sapiens), P48426 | PI5P4Kalpha enzyme, ADP-Glo luminescence, 60 min; stronger effect = lower value | max response, % | actives 1.2% (n = 330,000) | AID 652105, 2013; active = max response of -50% or lower; inconclusive = between -30% and -50%; inactive = -30% or higher; also: value at the top dose of about 77 µM
Target sequence (P48426 whole entry, looked up): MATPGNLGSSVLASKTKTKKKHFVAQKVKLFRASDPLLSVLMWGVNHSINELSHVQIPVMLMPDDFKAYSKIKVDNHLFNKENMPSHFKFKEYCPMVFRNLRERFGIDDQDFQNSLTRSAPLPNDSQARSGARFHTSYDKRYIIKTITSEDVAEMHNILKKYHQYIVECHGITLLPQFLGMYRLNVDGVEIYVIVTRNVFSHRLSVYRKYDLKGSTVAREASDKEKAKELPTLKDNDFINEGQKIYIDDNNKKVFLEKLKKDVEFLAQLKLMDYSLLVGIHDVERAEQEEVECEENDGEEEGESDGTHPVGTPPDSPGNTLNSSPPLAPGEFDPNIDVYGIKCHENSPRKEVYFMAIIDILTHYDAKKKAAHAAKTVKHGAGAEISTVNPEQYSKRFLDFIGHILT
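ADP-Glo luminescence end-point after a 60 min room-temperature kinase reaction. PI5P4Kalpha and substrate in HEPES pH 7.4 buffer with EGTA, 0.1% CHAPS and 5% DMSO; ATP at 5 microM final.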
Pol iota inh – qHTS for Inhibitors of Polymerase Iota; actives 1% (n = 390,000); Pol iota fluorescent replication assay, 10 min; DNA polymerase iota (Homo sapiens), Q9UNA4; Potency, µM (top dose mostly 115 µM), actives largely listed as inhibitors
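Pol iota at 10 nM preincubated 15 min with compounds at room temperature; reaction started with fluorescent substrate, 50 nM final. Fluorescence read kinetically at 0 and 10 min; buffer-only wells as negative control.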
Of the large screens only hits and unclear results are named; the others gave an inactive call. Unless noted, calls follow the shape of the dose curve; as a rule, active = well fitted curve in the direction sought with a large enough effect; inconclusive = small, poorly fitted or top-dose-only effect, or another doubt; inactive = no such curve, though single readings can be large; an effect the other way counts as inactive or inconclusive.

O=C1N=C(N2CCCC2)S/C1=C\c1ccccc1	none
CCc1ccc2c(O)c3c(cc2c1C(=O)OC)C(=O)c1c(O)ccc(O)c1C3=O	POLK inh 7.9µM (no result: WRN inhibitor, Pol eta inh, POLB inh, PI5P4K alpha inh, Pol iota inh)
CC(C)c1ccc(-c2noc(SCC(=O)N3CCN(c4ccccc4F)CC3)n2)cc1	POLB inh inconclusive (no result: WRN inhibitor, PI5P4K alpha inh)
COc1ccc(OC)c(C(c2c(C)[nH][nH]c2=O)c2c(C)[nH][nH]c2=O)c1	Pol iota inh 28.2µM
Cc1cccc(NC(=O)CSc2cn(CC(=O)N3CCC(C)CC3)c3ccccc23)c1C	none (no result: WRN inhibitor, PI5P4K alpha inh)
Cc1ccc2c(C(=O)CCl)c(C)[nH]c2c1	Pol eta inh inconclusive, Pol iota inh 10µM
CCc1ccc(CNC(=O)c2ccc(NC(=O)N3CCSc4ncccc43)cc2)cc1	none (no result: WRN inhibitor, PI5P4K alpha inh)
CCCCC1=CC2=C(c3ccco3)C(=O)C(C)(OC(=O)c3ccc(OC)cc3)C(=O)C2=CN1Cc1ccco1 (stereo unspecified)	POLK inh 50µM, POLB inh 10µM, Pol iota inh 4µM
Cc1ccc(NC(=O)Cn2nnc(C(=O)NCCc3ccccc3)c2N)cc1	POLK inh inconclusive, POLB inh 15.8µM, Pol iota inh inconclusive (no result: WRN inhibitor, PI5P4K alpha inh)
O=C(/C=C/c1ccco1)Nc1ccc(Cl)c(S(=O)(=O)N2CCOCC2)c1	none
CC1=NN(c2ccc(Cl)cc2)C(=O)C1	Pol iota inh 2.51µM
CCCNC(=O)N(C)C[C@@H]1Oc2ncc(Br)cc2C(=O)N([C@H](C)CO)C[C@@H]1C	none (no result: POLK inh, POLB inh, Pol iota inh)
CCOC(=O)N1CCc2c(sc3nc[nH]c(=O)c23)C1	none
CN(Cc1ccsc1)C(=O)CCc1nnc(CCCc2ccccc2)o1	none
COc1ccc(/C=C2\SC(=S)N(CCCC(=O)Nc3ccc(O)cc3)C2=O)cc1	none
CN1CCC[C@H]1CCNc1ccc2c(=O)c3ccccc3n(C)c2c1	WRN inhibitor inconclusive, POLK inh inconclusive, Pol eta inh inconclusive, Pol iota inh 28µM (no result: POLB inh)
Cc1cc(C)cc(CSCC(=O)N/N=C/c2ccc(OCC(=O)NCc3ccco3)cc2)c1	POLB inh 25µM, Pol iota inh inconclusive (no result: PI5P4K alpha inh)
O=C(Nc1ccc2oc(-c3ccncc3)nc2c1)c1cccs1	Pol eta inh inconclusive, POLB inh 22µM
O=C1N=C(N2CCN(c3ccccc3)CC2)S/C1=C/c1ccco1	POLK inh inconclusive, POLB inh inconclusive, Pol iota inh 44.7µM
CCN(C(=O)c1cn(CC)c(=O)c2cc(OC)c(OC)cc12)c1ccccc1F	Pol iota inh inconclusive (no result: WRN inhibitor, PI5P4K alpha inh)
CNc1n[nH]c(=S)s1	WRN inhibitor inconclusive, PI5P4K alpha inh -57.4, Pol iota inh inconclusive
CC(C)NC(=O)OCc1c(COC(=O)NC(C)C)c([N+](=O)[O-])n2c1CCC2	none (no result: POLK inh, Pol eta inh, POLB inh, Pol iota inh)
COC(=O)C1=C(C)N(CCCC(=O)O)C(=O)NC1c1ccccc1Cl (stereo unspecified)	PI5P4K alpha inh -82 (no result: POLB inh)
COc1cc(-c2c(CCO)sc3ccccc23)cc(OC)c1OC	none (no result: POLK inh, Pol eta inh, POLB inh, Pol iota inh)
O=C(N/N=C/c1cc(Cl)cc([N+](=O)[O-])c1O)c1cc(-c2ccccn2)nc2ccccc12	Pol eta inh 79.4µM, PI5P4K alpha inh -62.1
Nc1c(N=Nc2ccc([N+](=O)[O-])cc2)c(S(=O)(=O)O)cc2cc(S(=O)(=O)O)c(/C=C/c3ccccc3)c(O)c12	POLK inh 31.6µM, Pol iota inh 25.1µM (no result: WRN inhibitor, Pol eta inh, POLB inh, PI5P4K alpha inh)
COc1ccccc1CNC(=O)C1CCN(C2=NS(=O)(=O)C(c3ccc(C)c(C)c3)=C2C)CC1	POLB inh inconclusive, Pol iota inh 89µM (no result: WRN inhibitor, PI5P4K alpha inh)
Cc1nn(-c2ccccc2)c2sc(-c3nnc(SCC(=O)O)o3)cc12	Pol eta inh 89.1µM (no result: PI5P4K alpha inh)
Cc1nc2cc(NC(=O)NCCC3=CCCCC3)ccc2o1	Pol iota inh 89µM (no result: PI5P4K alpha inh)
COc1cc(N(C)C)c(OC)cc1C=C1C=CC=C1	none (no result: WRN inhibitor, Pol eta inh, POLB inh, PI5P4K alpha inh)
CCOc1ccc(NC(=O)NNC(=O)c2cc3ccccc3cc2O)cc1	POLB inh inconclusive, Pol iota inh 79µM
Nc1nc(N)c(N=Nc2ccc(SCC(=O)O)cc2)c(=O)[nH]1	PI5P4K alpha inh -64, Pol iota inh inconclusive
Cc1cccc(NC(=O)NNC(=O)c2cc3ccccc3cc2O)c1C	POLK inh inconclusive, POLB inh 35µM, Pol iota inh 50µM
CN1CCCC1CCNc1ccc2c(=O)c3ccccc3oc2c1 (stereo unspecified)	none
Cc1nn(C2CCS(=O)(=O)C2)c(C)c1C=O (stereo unspecified)	WRN inhibitor inconclusive, PI5P4K alpha inh -67
O=C(O/N=C1/CCSc2ccccc21)c1ccc(F)cc1	none (no result: PI5P4K alpha inh)
COc1ccc2c(c1)c1c(c(=O)n(Cc3ccccc3)c(=O)n1Cc1ccc(C)cc1)n2C	none (no result: WRN inhibitor, PI5P4K alpha inh)
CC(=O)c1sc2nc(SCC(=O)NCCc3ccccc3)[nH]c(=O)c2c1C	none
CCOc1ccc2nc(NC3=NC(C)(C)C=C(C)N3)nc(C)c2c1	none
CCOCCc1nnc(NC(=O)CCS(=O)(=O)c2ccccc2)s1	none
COc1ccc(-n2c(-c3ccc(Cl)cc3Cl)n[nH]c2=S)c(OC)c1	WRN inhibitor 79µM, PI5P4K alpha inh -64
COc1ccc(Br)cc1CNC(=O)c1cnc2sc(N3CCCC3)nn2c1=O	none (no result: WRN inhibitor, PI5P4K alpha inh)
Clc1ccc(Sc2ccc(/C=N/n3cnnc3)o2)cc1	none
COc1ccc(CNC(=O)C2CCN(S(=O)(=O)c3ccc4nc5c(c(C(=O)O)c4c3)CC(C)CC5)CC2)cc1 (stereo unspecified)	Pol eta inh inconclusive, POLB inh inconclusive, Pol iota inh 89µM
CCC(=O)N1CCc2cc(S(=O)(=O)NCCC(=O)Nc3ccc(OC)c(OC)c3)ccc21	none (no result: WRN inhibitor, PI5P4K alpha inh)
O=c1cc(-c2cc3ccccc3o2)c2cc(O)ccc2o1	none
